Several values for one entry are separate records, joined by “and”; a condition that tells them apart may be missing. Equal entries are not always repeated. Results filed as inconclusive are left out. A number with no mark means an inactive call. Activity calls are given as the source filed them. Calls come from the whole dose curve; as a rule, active = well fitted activation curve with a large enough effect; inconclusive = small, poorly fitted or top-dose-only effect; inactive = no such curve, though single readings can be large or run the other way.
Potency is the fitted concentration of half-maximal effect.

In this experiment the target is Cellular tumor antigen p53 (Homo sapiens) (UniProt P04637). Put plainly: Primary qHTS for small molecule compounds that upregulate eGFP-tagged delta133p53alpha (in N-terminal) cells. (AID 2060322).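 For activation: cells pre-induced with doxycycline then dosed without doxycycline; series mostly up to about 56 µM; 0% = DMSO vehicle and 100% = reference activator.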 Note: nearly all actives have a fitted effect of over 75% in size. To be noted: NCI-H358 eGFP-delta133p53alpha fluorescence, 24 h; activation: hits give high values. The gist of the method: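 NCI-H358 cells pre-induced 24 h with 10 ng/ml doxycycline for eGFP-delta133p53alpha, plated dox-free and exposed 24 h at 37C to titrated compounds. Fixed, Hoechst-stained; gated GFP peak intensity by laser scanning cytometry, normalized to DMSO (0%) and 57.5 uM 5-azacytidine (100%).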
Sequence of Cellular tumor antigen p53 (Homo sapiens) (P04637 whole entry, looked up): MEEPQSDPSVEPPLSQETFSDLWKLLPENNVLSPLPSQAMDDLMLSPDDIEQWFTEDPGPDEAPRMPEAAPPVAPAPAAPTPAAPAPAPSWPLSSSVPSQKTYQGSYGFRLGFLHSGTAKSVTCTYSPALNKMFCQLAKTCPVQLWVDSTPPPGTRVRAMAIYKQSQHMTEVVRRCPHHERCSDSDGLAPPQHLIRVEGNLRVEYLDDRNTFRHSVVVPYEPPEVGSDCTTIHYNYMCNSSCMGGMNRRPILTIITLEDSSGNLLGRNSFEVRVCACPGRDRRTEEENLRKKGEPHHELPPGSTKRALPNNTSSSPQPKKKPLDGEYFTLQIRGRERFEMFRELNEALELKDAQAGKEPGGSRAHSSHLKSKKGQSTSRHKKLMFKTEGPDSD
Consider `NCc1ccc(S(N)(=O)=O)cc1`, for which the activation was -15.9%.

`CCn1cc(C(=O)O)c(=O)c2cnc(N3CCNCC3)nc21`: the activation is 0.837%.

Turning to `COc1c(C)c2c(c(O)c1CC=C(C)CCC(=O)O)C(=O)OC2`, the activation was -14.1%.

Consider `CC1(COc2ccc(CC3SC(=O)NC3=O)cc2)CCCCC1` (centres undefined), for which the activation was -3.95%.

On to `N=C1N=C(N)c2cc3ccccc3cc21`, for which the Potency was 35.5 µM (active).

As to `CNc1nc(-c2ccc3c(N)n[nH]c3c2)cc(N2C[C@@H](C(=O)NC3CCCCC3)CC[C@@H]2C)n1`, the activation was -21.3%.

Consider `CCN(CC)CCOC(=O)C1(c2ccccc2)CCCC1`, for which the activation was 3.35%.

Take `CCOc1ccccc1O[C@H](c1ccccc1)[C@H]1CNCCO1`: the activation is -13%.

With `C=CC[C@@H]1C=C(C)C[C@H](C)C[C@H](OC)[C@H]2O[C@@](O)(C(=O)C(=O)N3CCCC[C@H]3C(=O)O[C@H](C(C)=C[C@@H]3CC[C@H](O)[C@H](OC)C3)[C@@H](C)[C@@H](O)CC1=O)[C@@H](C)C[C@@H]2OC`, the activation is 23.1%.

In the case of `CC(C)(C)c1nnc(NS(=O)(=O)c2ccc(N)cc2)s1`, the activation is -16.7%.

On to `CC[C@H]1OC(=O)[C@H](C)[C@@H](O[C@H]2C[C@@](C)(OC)[C@@H](O)[C@H](C)O2)[C@H](C)[C@@H](O[C@@H]2O[C@@H](C)C[C@H](N(C)C)[C@@H]2O)[C@](C)(O)C[C@@H](C)C(=O)[C@H](C)[C@@H](O)[C@]1(C)O`, for which the activation was 29.3%.

In the case of `COc1ccc2c(c1)c(CC(=O)OCC(=O)O)c(C)n2C(=O)c1ccc(Cl)cc1`, the activation is -15.1% and 5.95%.

Consider `CN1CCCC(n2nc(Cc3ccc(Cl)cc3)c3ccccc3c2=O)CC1` (centres undefined), for which the activation was 10.9% and 17.6%.

Regarding `CC(Oc1c(Cl)cccc1Cl)C1=NCCN1` (centres undefined), the activation is 3.35%.

For the compound `CCN(CCCc1ccccc1)CCCc1ccccc1`, the activation was -1.67%.

In the case of `Cc1cc(O)c(C(C)C)cc1Cl`, the activation was -0.565%.

Turning to `CCOC(=O)CN1CCCC1=O`, the activation was -0.837%.

In the case of `NS(=O)(=O)c1cc2c(cc1C(F)(F)F)NC(Cc1ccccc1)NS2(=O)=O` (centres undefined), the activation is -6.69%.

For `CCCCCCCCCCC[C@@H](C[C@@H]1OC(=O)[C@H]1CCCCCC)OC(=O)[C@H](CC(C)C)NC=O`, the activation is 2.82%.

As for `O=C(O)c1ccccc1C(=O)Nc1ccc(S(=O)(=O)Nc2nccs2)cc1`, the activation was 8.47%.

Regarding `CC1(C)O[C@@H]2C[C@H]3[C@@H]4CCC5=CC(=O)C=C[C@]5(C)[C@@H]4[C@@H](O)C[C@]3(C)[C@]2(C(=O)CO)O1`, the activation is 10.4%.

With `NS(=O)(=O)c1cc2c(cc1Cl)CN(C1CCCCC1)C2=O`, the activation was 20.9%.

For `FC1(F)C(F)(F)C(F)(F)C2(F)C(F)(F)C(F)(F)C(F)(F)C(F)(F)C2(F)C1(F)F` (centres undefined), the activation is -7.34%.

On to `NC(=O)NC1NC(=O)NC1=O` (centres undefined), for which the activation was -17.5%.
